Assay results reported in PubChem BioAssay AID588413 (Sanford-Burnham Center for Chemical Genomics, 2011).
Hit rate of the full screen: of about 340,000 compounds, about 2,500 (0.74%) were called active.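 Rule for the calls: active = inhibition above about 55% (limit read from the data); inactive = the rest.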 For the sample, actives were picked, then their nearest neighbours and some compounds at random.

Assay: blockers of Gli reporter signaling – luciferase luminescence, Sufu-KO-LIGHT cells, uHTS, primary screen (AID 588413);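 note: 0% = DMSO-treated cells and 100% = wells with medium but no cells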
Details: Sufu-KO-LIGHT fibroblasts, at 5 µM, stronger effect = higher value

| SMILES | inhibition |
| --- | --- |
| Cc1ccc(S(=O)(=O)NCCC(c2ccccc2)c2ccccc2)cc1C(=O)O | -19.2% (inactive) |
| Cc1cccc(S(=O)(=O)N2CN(CC3CCCO3)c3nc4ccccc4nc32)c1 (centres undefined) | 31.4% (inactive) |
| Cc1ccc2nc(-c3ccc(Br)cc3)cn2c1 | 20.9% (inactive) |
| COc1cc(OC)nc(N/N=C(\c2ccccc2)c2ccncc2)n1 | 7.9% (inactive) |
| c1ccc(-n2nnnc2N2CCOCC2)cc1 | 94.8% (active) |
| COc1ccc(OC(C)C(=O)Nc2cccnc2)cc1 (centres undefined) | -1.18% (inactive) |
| O=C(O)C(c1cccs1)C1(O)CCCCC1 (centres undefined) | 6.95% (inactive) |
| O=C(/C=C/c1ccc([N+](=O)[O-])o1)NNC(=O)c1ccc(F)cc1 | 67.6% (active) |
| COc1cc(Cl)c(C)cc1NC(=O)CN1CCCCCC1 | 40.6% (inactive) |
| C/C=C/c1ccc(OCC(=O)OCC(=O)Nc2c(C)nn(-c3ccccc3)c2C)c(OC)c1 | -14.7% (inactive) |
| CN(C)C(=O)COC(=O)c1cccc(S(=O)(=O)N2CC3(C)CC2CC(C)(C)C3)c1 (centres undefined) | 0.32% (inactive) |
| O=C(CCS(=O)(=O)c1cccc2nonc12)NCCc1ccccc1Cl | 4.43% (inactive) |
| C=CCOc1nc2c(c(=O)n(C)c(=O)n2C)n1Cc1ccc(Cl)cc1Cl | 62% (active) |
| COc1cccc(-n2nc(C(=O)N3CCN(Cc4ccccc4)CC3)c3ccccc3c2=O)c1 | 11% (inactive) |
| FC(F)(F)c1cccc(N/N=C/c2ccccc2)c1 | 2.85% (inactive) |
| O=C(Nc1ccccc1C(=O)NCC1CCCO1)c1ccccc1F (centres undefined) | -6.12% (inactive) |
| Cc1coc2c1c(C)cc1oc(=O)c(CC(=O)NCC(=O)N[C@H](C(=O)O)C(C)C)c(C)c12 | 23.9% (inactive) |
| CCNCCC(=O)N1c2ccccc2Sc2ccc(NC(=O)OCC)cc21 | 26.4% (inactive) |
| COCCn1c(C)cc(C(=O)COC(=O)/C=C/c2cccc(OC)c2)c1C | 0.01% (inactive) |
| CCOc1ccc(-n2c(O)c(/C=N/c3ccnn3Cc3ccncc3)c3ccccc3c2=O)cc1 | 62.7% (active) |
| N#Cc1ccc(CN2CCN(CC(=O)Nc3ccccc3C(=O)NC3CC3)CC2)cc1 | -0.74% (inactive) |
| COc1ccc(N2C(=O)/C(=C\c3ccco3)N=C2SCC(N)=O)cc1Cl | 5.71% (inactive) |
| CCOC(=O)C1CN(S(=O)(=O)c2ccc(OC)cc2)c2cc(Cl)ccc2O1 (centres undefined) | 21.4% (inactive) |
| NC(=O)N1CCCC1C(=O)Nc1ccc(Cl)c(Cl)c1 (centres undefined) | 1.62% (inactive) |

| SMILES | inhibition |
| --- | --- |
| Cc1cnc(NC(=O)c2ccccn2)s1 | -50.9% (inactive) |
| CCC(C)Cn1c(O)cc2nn(-c3nc4ccccc4s3)c(=O)c-2c1C (centres undefined) | 83.4% (active) |
| COC[C@@H]1NS(=O)(=O)c2ccc(Br)cc2O[C@H]1c1ccccc1 | 15.6% (inactive) |
| O=C(Nc1ccccc1C(=O)NCCCn1ccnc1)c1ccc(Cl)cc1Cl | 19.3% (inactive) |
| CCCCN(C(=O)c1ccc(S(=O)(=O)N2CCOCC2)cc1)C1CCS(=O)(=O)C1 (centres undefined) | 0.87% (inactive) |
| COc1ccc(CCNC(=O)C(=O)NCC2CCCN2S(=O)(=O)c2cccs2)cc1OC (centres undefined) | 6.8% (inactive) |
| O=[N+]([O-])c1cc([N+](=O)[O-])c(Oc2cc(F)cc(F)c2F)cc1NN1CCCCC1 | -2.49% (inactive) |
| CCn1c(C)cc(=O)cc1-c1ccc(Cl)cc1 | 8.82% (inactive) |
| S=C(Cc1ccc(Cl)cc1)N1CCOCC1 | 2.66% (inactive) |
| Cc1ccc(CN2CCN(c3ncccn3)CC2)c(C)c1 | 1.86% (inactive) |
| COc1ccc2sc(-c3ccc(N(C)C)cc3)c(C#CCO)c2c1 | -3.68% (inactive) |
| CCCc1nc(N)nc2c1C(=O)CC(C)(C)C2 | 77.6% (active) |
| CCN1CCC2(CCN(Cc3cn[nH]c3-c3ccc(OC)c(F)c3)C2)C1 (centres undefined) | 7.07% (inactive) |
| Cc1ccc(N=Cc2c(O)n(-c3nccs3)c(=O)c3ccccc23)c(C)c1 | -4.34% (inactive) |
| CN(CC(=O)O)C(=O)c1ccccc1 | -17.4% (inactive) |
| COc1ccc(OC)c(CNC(=O)C2CCCN(c3nc4ccccc4o3)C2)c1 (centres undefined) | 1.69% (inactive) |
| CCN(CC)S(=O)(=O)c1ccc(OC(C)C)c(N)c1 | -7.56% (inactive) |
| O=C(CCNC(=O)c1ccc(Br)cc1)NCC(c1ccco1)N1CCCCC1 (centres undefined) | 2.12% (inactive) |
| N#Cc1cccc(NC(=O)C2CCCN(C(=O)c3ccc(Cl)cc3)C2)c1 (centres undefined) | 0.96% (inactive) |
| O=C(NCC(=O)N1CCCCCCC1)c1ccccc1Cl | -20.5% (inactive) |
| COc1ccc2c(c1)c(=Cc1ccc(N(C)C)cc1)c1cc(-c3ccccc3)[n+](C)n12 | 71.7% (active) |
| CCc1ccc2nc(N(CCCN(C)C)C(=O)c3ccc4c(c3)OCCO4)sc2c1 | 11.7% (inactive) |
| NC1=NC(=O)C(Cc2cccc(Cl)c2Cl)S1 (centres undefined) | -27.7% (inactive) |
| CCOC(=O)c1sc2nc(C)nc(Nc3ccc(OC)c(OC)c3)c2c1C | 12.9% (inactive) |

| SMILES | inhibition |
| --- | --- |
| CCOC(=O)c1ccc(NC(=O)Cn2cnc3cc(C)c(C)cc32)cc1 | 65% (active) |
| CC(C)CC(=O)NC(=S)NNC(=O)c1cccc([N+](=O)[O-])c1 | -4.7% (inactive) |
| Brc1c(CSc2nncc3ccccc23)nc2ccccn12 | 65% (active) |
| CNC(=S)N1CCN(c2ccccn2)CC1 | 2.59% (inactive) |
| CCn1c(/C=C/c2ccc([N+](=O)[O-])o2)nc2ccccc2c1=O | 80% (active) |
| CC(C)(C)OC(=O)C[C@@H]1C/C=C\C[C@@H](CC(=O)N[C@H](CO)Cc2ccccc2)C(=O)NC[C@@H](c2ccccc2)OC1=O | -21.7% (inactive) |
| CCOc1ccc(NC(=O)N(CC(C)C)CC(C)C)cc1 | -3.25% (inactive) |
| CC(C)Oc1ccc(CN2CCC(n3nccc3NC(=O)c3cccnc3)CC2)cc1 | 61.3% (active) |
| COc1ccc(N(CC(=O)Nc2ccc(F)c(F)c2)S(=O)(=O)c2c(C)[nH]c(=O)[nH]c2=O)cc1 | -1.05% (inactive) |
| COc1cccc(CN(C)C(=O)CC23CC4CC(CC(C4)C2)C3)c1OC | -2.54% (inactive) |
| C=CCc1c(C)nc2cc(-c3ccccc3)[nH]n2c1=O | 27.4% (inactive) |
| COCCn1cnnc1SCC(=O)Nc1cccc(S(=O)(=O)N2CCCCC2)c1 | -21.3% (inactive) |
| O=C(N/C(=C\c1ccc([N+](=O)[O-])cc1)C(=O)N1CCOCC1)c1cccc(Br)c1 | 14.4% (inactive) |
| CC1(C)CC(=O)c2sc(N)nc2C1 | 4.1% (inactive) |
| Cc1cccc(N2CC(C(=O)Nc3ccccc3N3CCCC3)CC2=O)c1C (centres undefined) | -3.8% (inactive) |
| N#CC(C#N)=CN=c1ccn(Cc2ccc(Cl)cc2Cl)cc1 | 57.1% (active) |
| CCCCn1nc(C(=O)Nc2cccc(C(=O)NC3CC3)c2)c2ccccc2c1=O | -0.59% (inactive) |
| COc1cccc(/C=N/Nc2ncc(C(F)(F)F)cc2Cl)c1O | 59.1% (active) |
| COc1ccc(/C(C)=N\NC(=O)c2ccc(-c3ccccc3)cc2)c(F)c1 | 2.32% (inactive) |
| CN(C)CCCN(C(=O)c1ccc(S(=O)(=O)N2CCCCCC2)cc1)c1nc2ccc(Br)cc2s1 | 42.7% (inactive) |
| CN1CCN(C(=O)N2c3ccccc3CCc3ccccc32)CC1 | 0.29% (inactive) |
| COc1ccccc1CCNC(=O)C(=O)NCCC1CCCCN1S(=O)(=O)c1cccs1 (centres undefined) | 55.6% (active) |
| C/C(=N/Nc1nc(-c2ccccc2)c(CC(=O)O)s1)c1ccccc1 | -23% (inactive) |
| O=C(O)c1ccc(/C=C2\SC(=S)N(NC(=O)c3ccc(Br)cc3)C2=O)cc1 | 10% (inactive) |

| SMILES | inhibition |
| --- | --- |
| O=C(NCCOCc1ccc(Cl)cc1)c1ncn[nH]1 | 84.5% (active) |
| CCCOc1ccc(Cc2c(O)nc(SC)[nH]c2=O)cc1C | -2.99% (inactive) |
| O=C(COc1ccc(Cl)cc1Cl)NCCCNC(=O)c1cnccn1 | -2.79% (inactive) |
| CCc1ccc(C2C(C#N)=C(N)N(N3CCOCC3)C3=C2C(=O)CC(C)(C)C3)s1 (centres undefined) | 96.7% (active) |
| COC(C[C@@H](O)C[C@H](O)[C@H](C)OCc1ccccc1)OC | 7.28% (inactive) |
| CCOc1cc(C2/C(=C(/O)c3ccc(S(=O)(=O)N4CCCCC4)cc3)C(=O)C(=O)N2CCOC)ccc1O (centres undefined) | -6.41% (inactive) |
| CC[C@]12c3[nH]c4ccc(OC)cc4c3CCN1C(=O)C(CC(=O)NCc1ccco1)C[C@@H]2C(=O)N1CCN(C(=O)C2CC2)CC1 (some centres undefined) | -2.82% (inactive) |
| Cc1ccc(COc2ccc(C(=O)NN)cc2)cc1 | -19.9% (inactive) |
| CCCOc1ccc(Cc2c(Cl)nc(SC)nc2NC)cc1 | 57.3% (active) |
| CC(=O)Nc1ccc(Nc2c([N+](=O)[O-])cc(S(C)(=O)=O)cc2[N+](=O)[O-])cc1 | -0.18% (inactive) |
| O=C(CN1CCN(S(=O)(=O)c2cc(Cl)ccc2Cl)CC1)c1ccc(O)c(O)c1 | 58.2% (active) |
| CC(C)=NN1C(=O)c2ccccc2NC1(C)C | 0.06% (inactive) |
| Cc1cc(C)c(C=NNc2nc3c([nH]2)c(=O)n(C)c(=O)n3C)c(C)c1 | 1.9% (inactive) |
| NC(=O)C1(Nc2ccccc2Cl)CCCC1 | 4.9% (inactive) |
| O=C1Cc2ccccc2Sc2ccc(Cl)cc21 | 3% (inactive) |
| CNCC(O)CN1CCN(c2ccccc2OC)CC1 (centres undefined) | 2.51% (inactive) |
| CC(=O)c1cc(NC(=O)c2ccccc2)c(=O)oc1/C=C/N(C)C | 8.24% (inactive) |
| Cc1cc(=O)oc2cc(OCC(=O)N3CCN(c4ccc(F)cc4)CC3)c(Cl)cc12 | 6.77% (inactive) |
| CCOc1cccc(NC(=O)Cn2nc(-c3ccc4c(c3)OCCO4)ccc2=O)c1 | -1.4% (inactive) |
| N#Cc1ccc(C(=O)Nc2nc(-c3cccs3)c(C(=O)C(F)(F)F)s2)cc1 | 62.5% (active) |
| CC1=NNC(=O)C1CCC(=O)N/N=C(\C)c1ccc(Cl)cc1 (centres undefined) | 3.52% (inactive) |
| CCn1cc(-c2cc(C(=O)O)on2)c(C)n1 | -4.15% (inactive) |
